ST2 IL33 inh: inhibitors of human ST2 (IL1RL1) binding to IL-33 | Q01638 | AlphaLISA ST2-Fc/biotin-IL-33 interaction, 1 h | inhibition, % for hits at 17 µM | 78,000 tested, 2.3% active | AID 1259354; in the data active = inhibition above about 30%
Target sequence (Q01638 whole entry, looked up): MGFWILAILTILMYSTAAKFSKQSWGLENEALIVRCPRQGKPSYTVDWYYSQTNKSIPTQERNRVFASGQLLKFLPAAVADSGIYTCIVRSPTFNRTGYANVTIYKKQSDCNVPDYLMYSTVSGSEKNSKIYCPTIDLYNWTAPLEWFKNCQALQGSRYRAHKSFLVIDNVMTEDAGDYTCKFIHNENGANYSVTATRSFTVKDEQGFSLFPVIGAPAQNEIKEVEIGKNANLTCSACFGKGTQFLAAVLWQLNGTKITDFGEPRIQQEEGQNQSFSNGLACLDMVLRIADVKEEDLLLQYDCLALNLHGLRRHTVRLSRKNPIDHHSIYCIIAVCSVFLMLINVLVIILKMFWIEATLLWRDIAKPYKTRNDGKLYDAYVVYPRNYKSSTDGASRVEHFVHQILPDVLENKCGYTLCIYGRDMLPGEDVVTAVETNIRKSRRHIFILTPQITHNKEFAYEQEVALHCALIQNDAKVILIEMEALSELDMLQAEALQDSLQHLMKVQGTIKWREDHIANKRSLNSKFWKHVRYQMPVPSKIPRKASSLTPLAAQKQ
* marks the source's active call; other numbers are inactive results; i = inactive. Many of the other results were omitted from the sample, so hits are more common in it than they were.

SMILES	ST2 IL33 inh
COc1ccc(CC2SC(=Nc3ccccc3)NC2=O)cc1 (stereo not drawn)	31.0%*
Cc1cc(C(=O)Nc2ccc(N3CCOCC3)cc2)ccc1[N+](=O)[O-]	i
CCCCOc1ccc(C2=N/C(=C\c3cccc([N+](=O)[O-])c3O)C(=O)O2)cc1	i
CC1=N/C(=C\c2ccc(OC(F)F)cc2)C(=O)O1	i
Cc1cc(=O)n2ncn(Cc3ccccc3)c2n1	i
COc1ccc(N2C(=N)S/C(=C\c3ccccc3[N+](=O)[O-])C2=O)cc1	36.0%*
CN(C)c1ccc(C2SCCN2C(=O)c2ccc([N+](=O)[O-])cc2)cc1 (stereo not drawn)	30.0%*
CC(=O)c1ccc(NC(=O)N2CCC(n3cc(-c4ccsc4)nn3)CC2)cc1	i
O=C(COc1cc(Cl)ccc1Cl)Nc1ccccc1F	i
O=S(=O)(c1ccc2c(c1)OCCO2)N1CCC(n2cnc3cccnc32)CC1	98.0%*
COc1cc(CN2CCc3c([nH]c4ccccc34)C2)c([N+](=O)[O-])cc1OC	i
CCc1ccc(Cn2c(CNS(C)(=O)=O)nc3cccnc32)cc1	i
CCN(CC)Cc1c(O)ccc2cc(-c3nc4ccccc4[nH]3)c(=O)oc12	i
N#C/C(=C\c1ccc(O)c(O)c1)C(=O)Nc1ccccc1	i
Cc1nc2cc(-c3ccccc3)nn2c(C)c1CCC(=O)N1CCCC1	i
COC(C(=O)Nc1ccc([N+](=O)[O-])cc1)c1ccccc1 (stereo not drawn)	i
COc1ccc(NC(=O)c2c(F)cccc2F)c([N+](=O)[O-])c1	i
O=C(Nc1ccccc1Cl)c1ccccc1[N+](=O)[O-]	i
COc1ccc([C@H]2OC[C@H]3[C@@H]2CO[C@@H]3c2ccc(OC)c(OC)c2)cc1OC	i
CC(C)C(=O)Nc1cccc(F)c1	i
c1cc2c(-c3ccc(NC4CCCC4)nn3)cc(NC3CCNCC3)nc2[nH]1	40.0%*
O=C(/C=C/c1cccnc1)N1CCC2(CCCN(Cc3ccccc3F)C2)C1 (stereo not drawn)	i
NS(=O)(=O)c1ccc(NC(=O)C2CCN(C(=O)Cc3ccccc3)CC2)cc1	i
O=C(CSc1ccc2nnc(-c3cccnc3)n2n1)N1CCCCC1c1ccc(F)cc1 (stereo not drawn)	i
CC1CN(C)C(C)c2c1oc1ccc([N+](=O)[O-])cc21 (stereo not drawn)	43.0%*
SMILES	ST2 IL33 inh
CC(C)NC(=O)[C@@H](C)[C@@H]1CC[C@@]2(C)CC[C@H](NC(=O)CC(C)(C)C)[C@@H](C)[C@@H]2[C@H]1O	i
COc1ccc(-c2nc3s/c(=C\C=C\c4ccccc4)c(=O)n3n2)cc1	i
CC1CCC2C(C1)c1sc(=O)[nH]c1SC2(C)C (stereo not drawn)	i
CC(C)C1CN(Cc2cnn(C)c2C2CC2)CCC(=O)N1CC1CC1 (stereo not drawn)	i
COc1cc(CN2CCN(c3ccccc3F)CC2)cc([N+](=O)[O-])c1O	i
c1n[nH]c(SCCNC2CCC3(CCNCC3)CC2)n1	i
O=C1S/C(=C\c2ccc(Cl)cc2Cl)C(=O)N1CN1CCOCC1	i
CCCCOc1ccc(OCCCC)c2c1nc(-c1ccccc1NC)c(=O)n2C	69.0%*
CN(C)c1ccc(/C=C2\c3cc([N+](=O)[O-])ccc3-c3c2cc([N+](=O)[O-])cc3[N+](=O)[O-])cc1	i
O=C(NCCc1c[nH]c2ccccc12)c1ccc2nc3cc(Cl)ccc3c(=O)n2c1	i
CC1(c2ccc(Cl)cc2)CC(C)(C)N(C(=O)CSC#N)c2ccccc21 (stereo not drawn)	i
c1cnc(-c2cc(NCc3cccnc3)nc3[nH]ccc23)nc1	35.0%*
O=C1OC(c2ccc3c(c2)OCO3)=N/C1=C\c1ccccc1Br	i
CCNC(=O)C1CCN(C(=O)CSc2n[nH]c(CC)n2)C1 (stereo not drawn)	i
Cc1ccc2[nH]c3c(c2c1)CN(Cc1ccccc1)CC3	i
COc1cccc(NC(=O)O[C@@H]2CO[C@H]3[C@@H]2OC[C@@H]3Nc2nccc(-c3ccc(-c4ccccc4)cc3)n2)c1	i
Cc1ccc(Nc2nc(-c3ccc(O)c(O)c3)cs2)nc1	42.0%*
Cc1sc2nc(SCc3ccc(C(=O)NCCO)cc3)nc(N)c2c1C	i
CN(C)CCN1C(=O)C2C3c4ccccc4C(c4ccccc43)C2C1=O (stereo not drawn)	i
COc1ccc(CN[C@H]2[C@H](O)[C@@H](N(C)CCN(C)C)[C@@H]3OC[C@H]2O3)cc1	i
COc1cc(CN2CCN(c3ccccc3OC)CC2)c([N+](=O)[O-])cc1OC	i
CS(=O)(=O)c1ccc(CN2C[C@H](O)C[C@H]2c2nc(-c3ccc(F)cc3)no2)cc1	i
COc1ccc(CN2C[C@H](O)C[C@H]2c2nc(-c3ccccc3)no2)cc1	i
Cc1cccc(NC(c2ccc(F)cc2)c2ccc3cccnc3c2O)n1 (stereo not drawn)	30.0%*
CC1=C[C@@H](CNC(=O)c2ccc(C#N)cc2)[C@H](C(C)C)C[C@H]1CC(=O)NCc1cccnc1	i
SMILES	ST2 IL33 inh
COc1ccc(Br)cc1/C=C1/SC(=N)N(c2ccc3c(c2)OCO3)C1=O	40.0%*
OCCN(Cc1ccccc1)Cc1ccccc1	i
Cc1cc(I)cc(C)c1NC(=O)COc1ccc(Cl)cc1	i
O=C(COc1ccc(Cl)cc1Cl)NCc1ccccn1	i
Cc1ccsc1[C@@H]1CCN(Cc2cccnc2N)C[C@H]1O	i
COc1cc(C=Nc2c(C)n(C)n(-c3ccccc3)c2=O)cc([N+](=O)[O-])c1O	i
CC(C)SCCN1Cc2ncccc2C1=O	i
O=S(=O)(NCC1(O)CCCNCC1)c1ccc(Oc2ccccc2)cc1 (stereo not drawn)	i
COc1ccccc1CCN1CCCC(CN(C)Cc2nc3ccccc3n2C)C1 (stereo not drawn)	i
CC(C)c1ccc(NC(=O)O[C@@H]2CO[C@H]3[C@@H]2OC[C@@H]3NC(=O)Nc2cccc(C#N)c2)cc1	i
CC(=O)Nc1nc(C)c(-c2csc(Nc3ccc(Br)cc3)n2)s1	i
Cc1[nH]nc2c1C(c1cc(Br)cs1)C(C#N)=C(N)O2 (stereo not drawn)	33.0%*
Cc1nn(C)c(C)c1CCC(=O)N(C)Cc1cc(C(C)(C)C)n[nH]1	i
CNc1nc(C(=O)N2CCC3(CCCN(C)CC3)CC2)cs1	i
CCOc1ccc(NC2=NS(=O)(=O)c3ccccc32)cc1	i
Cc1ccc(N=Cc2cccc(C(=O)O)c2O)cc1	i
COc1ccc(NC(=O)C(Cl)(Cl)Cl)c([N+](=O)[O-])c1	34.0%*
Cc1cc(C)n(CC(C)NCc2noc(-c3ccc4c(c3)OCO4)n2)n1 (stereo not drawn)	i
Cc1ccc(Cl)cc1N1C(=O)c2c(C)nc3ccccc3c2C1=O	31.0%*
COc1cccc(-c2nc3cc(N=Cc4ccc([N+](=O)[O-])cc4)ccc3o2)c1	i
c1ccc(-c2nnc(SCC3CCOCO3)n2-c2ccccc2)cc1 (stereo not drawn)	31.0%*
CC1=C[C@@H](CNC(=O)c2ccco2)[C@H](C(C)C)C[C@H]1CC(=O)NCCN(C)C	i
Cn1cc(Cn2cnc(-c3ccccc3)c2-c2nc3ccccc3n2C)cn1	i
CS(=O)(=O)c1ccc2nc(NC(=O)/C=C/c3ccc(Cl)cc3)sc2c1	i
